Screening results deposited in PubChem by National Center for Advancing Translational Sciences (NCATS).
Sampled rows, rich in hits. Any-hit rate of the full collection: about 0.88%.
ERG Ets-DNA blk: inhibitors of human ERG Ets domain-DNA interaction. P11308. fluorescence polarization, His-ERG Ets domain / labelled DNA. Potency, µM (titrated, usually from 76.9 µM), most hits filed as inhibitors. hit rate 0.028% among 370,000. AID 624246; active = well fitted inhibition curve with a large enough effect in the polarisation, with a control signal flat; inconclusive = small, poorly fitted or top-dose-only effect, or effect the other way, or a change in a side signal; inactive = no such curve, though single readings can be large or run the other way; the % refers to the polarisation;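 note: polarization taken with two DNA probes labelled with fluorescein and Texas red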
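His-tagged ERG Ets domain (1 uM in the protein solution; 300mM KCl, 50mM Tris-HCl, 1mM EDTA, 1mM DTT, pH 7.5) received compound, then a probe mix of 5 nM fluorescein-DNA and 100nM Texas-615-DNA. Fluorescence polarization was read for both dyes.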
BLM helicase inh: Bloom syndrome helicase (human) inhibition. recombinant BLM DNA unwinding, fluorescence dequenching. P54132. Potency, µM (titrated, usually from 56.1 µM), most hits filed as inhibitors. hit rate 0.2% among 350,000. AID 2528; note: nearly all actives have a fitted effect of over 35% in size
RECQ1 inh-1: blocks DNA unwinding by human RECQ1 | AID 2549 | hit rate 0.54% among 240,000 | Potency, µM (highest dose often 57.3 µM), most hits filed as inhibitors | RECQ1 DNA unwinding, red fluorescence kinetic read; note: nearly all actives have a fitted effect of over 30% in size
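RECQ1T1 50 nM; forked duplex (20 bp + 30-nt ss tails) 200 nM, ATP 2 mM final; pH 8.0, 2 mM MgCl2, 2.5 ug/ml poly(dI-dC); 15 min compound preincubation; discontinuous kinetic read over 2 h at RT.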
APEX1 inh: blocks human APE1 abasic DNA cleavage; P27695; recombinant APE1, TAMRA/BHQ-2 abasic DNA cleavage fluorescence; Potency, µM (titrated, usually from 65.8 µM), most hits filed as inhibitors; hit rate 0.35% among 350,000; AID 2517; note: nearly all actives have a fitted effect of over 55% in size
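APE1 at 0.75 nM final was preincubated with compound 15 min at room temperature, then 50 nM double-stranded THF abasic-site substrate (5'-TAMRA/3'-BHQ-2) was added. Fluorescence (ex 525/em 598 nm) was read kinetically; third-minus-first read gave activity.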
GCN5L2 inh: blocks human GCN5L2 histone acetyltransferase. Q92830. GCN5L2 HAT assay, ThioGlo1 CoA-SH fluorescence. hit rate 0.21% among 390,000. Potency, µM (highest dose often 58.9 µM), actives largely listed as inhibitors
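GCN5L2 (20nM final) in 50mM HEPES, 0.1mM EDTA pH 7.5, 0.01% Tween-20 was preincubated 15 min at room temperature with compound, then given ThioGlo1 (50uM), H3(1-25) peptide (75uM) and acetyl-CoA (70uM); CoA-thiol fluorescence (Ex340/Em540) was read at 0 and 20 min.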
WRN helicase inh: inhibitors of human WRN helicase; Potency, µM (doses to about 114 µM), usual class: inhibitors; hit rate 0.46% among 360,000; Q14191; WRN helicase unwinding, fluorescent forked duplex, kinetic; note: nearly all actives have a fitted effect of over 55% in size
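WRN at 20 nM final preincubated with compound 15 min at room temperature; reaction started with 100 nM fluorophore/quencher forked duplex oligonucleotide and 2 mM ATP final. Unwinding followed kinetically by red fluorescence (ex 525, em 598 nm).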
RECQ1 conf: confirmation of human RECQ1 helicase inhibitors | shares compounds with RECQ1 inh-1 | RECQ1 helicase DNA unwinding, fluorescence | Potency, µM (doses to about 229 µM), actives largely listed as inhibitors | hit rate 28% among 610; note: nearly all actives have a fitted effect of over 45% in size
ADP FP counter: displaces ADP in a fluorescence polarization counter-screen for RECQ1 hits. shares compounds with RECQ1 inh-1. ADP fluorescence polarization displacement counterscreen. Potency, µM (titrated, usually from 228 µM), most hits filed as inhibitors. hit rate 27% among 530. AID 2711; note: nearly all actives have a fitted effect of over 45% in size
RECQ1 inh-2: confirmation of human RECQ1 helicase inhibitors | Potency, µM (titrated, usually from 119 µM), most hits filed as inhibitors | recombinant RECQ1 DNA unwinding, red fluorescence | hit rate 15% among 1,100 | AID 504841 | shares compounds with RECQ1 inh-1; note: nearly all actives have a fitted effect of over 50% in size
Numbers stand for hits; – = inactive; ? = inconclusive; · = no result given; + = active, no number; [ ] = dose if it differs, or a comment. Unless noted, calls come from the whole dose curve; as a rule, active = well fitted curve in the direction sought with a large enough effect; inconclusive = small, poorly fitted or top-dose-only effect, or another doubt; inactive = no such curve, though single readings can be large; an effect the other way counts as inactive or inconclusive.

SMILES | ERG Ets-DNA blk | BLM helicase inh | RECQ1 inh-1 | APEX1 inh | GCN5L2 inh | WRN helicase inh | RECQ1 inh-2 | others
Cc1ccc(NS(=O)(=O)c2cnc(N)nc2)c(C)c1 | – | – | · | · | – | · | ·
COc1cc(C(=O)N/N=C/c2ccc3c(c2)c2ccccc2n3C)ccc1O | – | – | · | – | – | –[11.6 µM] | ·
NC(=O)C1CCN(C(=O)Cc2ccsc2)CC1 | – | – | · | – | – | – | ·
Cc1ccc(C)c(NC(=O)Cn2c(=O)nc(-c3ccccc3)c3ccccc32)c1 | – | – | · | · | – | · | ·
O=C(O)CSc1ncnc2scc(-c3ccccc3)c12 | – | – | – | – | – | – | ·
COc1ccc(C2CC(=O)N3CN(Cc4ccco4)CSC3=C2C#N)cc1 (centres undefined) | – | – | – | – | – | – | ·
CCc1cccc(C)c1NS(=O)(=O)c1ccc(-n2cccn2)cc1 | – | – | · | · | – | · | ·
c1ccc2oc(-c3[nH]ncc3CN3CCSCC3)cc2c1 | – | – | ? | – | – | – | –
CN1CCc2c(sc(NC(=O)c3ccc([N+](=O)[O-])o3)c2C(N)=O)C1 | – | – | · | – | – | – | ·
COc1ccc(OC)c(NC(=O)CCCCCn2nnc3ccccc3c2=O)c1 | – | – | · | – | – | – | ·
CN(C)c1cccc(C(=O)Nc2ccc(-c3nc4ccccc4s3)cc2)c1 | – | – | · | · | – | · | ·
COc1ccc2c(c1)c1c(c(=O)n(-c3cccc(C)c3)c(=O)n1CC(=O)Nc1c(C)cc(C)cc1C)n2C | – | – | · | · | – | · | ·
CCc1nc(Nc2ccc(N3CCN(C(C)=O)CC3)cc2)c2oc3ccccc3c2n1 | – | – | ? | ? | – | – | –
CCc1ccc2[nH]c(=O)c(CN(Cc3ccccc3)Cc3nnnn3Cc3ccco3)cc2c1 | – | – | 31.6µM | ? | – | – | –
O=C(CC(C(=O)O)P(=O)(c1ccccc1)c1ccccc1)c1ccc(Br)cc1 (centres undefined) | – | – | – | – | – | – | · | RECQ1 conf=–;ADP FP counter=–
CCc1nnc(NC(=O)c2sc3nc4c(cc3c2N)CCCCCC4)s1 | – | – | ? | – | – | –[11.6 µM] | ?
O=C(O)c1ccccc1SC1CC(=O)N(c2cccc3ccccc23)C1=O (centres undefined) | – | – | – | – | – | ? | ·
CCC(Sc1nnc2c3ccccc3n(C)c2n1)C(=O)Nc1nnc(C(C)C)s1 (centres undefined) | – | – | · | · | – | · | ·
CCOc1ccc(N2C(=O)CC(Sc3ccccc3C(=O)O)C2=O)c([N+](=O)[O-])c1 (centres undefined) | – | – | – | – | – | – | · | RECQ1 conf=–;ADP FP counter=–
CCOc1cc(C=O)cc(N=Nc2cccc([N+](=O)[O-])c2)c1O | – | – | · | – | – | – | ·
O=C(CSc1ncnc2sc3c(c12)CCCC3)c1ccccc1 | – | – | – | – | – | – | ·
O=C(COC(=O)Cc1ccccc1F)Nc1cccc(S(=O)(=O)NC2=NCCCCC2)c1 | – | – | 1µM | – | – | – | – | RECQ1 conf=–;ADP FP counter=–
Cc1nnc2ccc(-c3ccc(NC(=O)Cc4cccs4)cc3)nn12 | – | – | 32µM | ? | – | ? | –
Nn1c(SCC(=O)Nc2ccc3c(c2)OCCO3)nnc1-c1cccnc1 | – | – | · | – | – | – | ·
CCCC(=O)O[C@]1(C(=O)CCl)[C@H](C)C[C@@H]2[C@H]3CCC4=CC(=O)C=C[C@]4(C)[C@@]3(F)C(=O)C[C@@]21C | · | – | · | · | – | · | ·
SMILES | ERG Ets-DNA blk | BLM helicase inh | RECQ1 inh-1 | APEX1 inh | GCN5L2 inh | WRN helicase inh | RECQ1 inh-2 | others
O=C(NCCCO)c1ccc2nc(-c3ccco3)c(-c3ccco3)nc2c1 | – | – | ? | ? | – | ? | –
O=C(CN1C(=O)S/C(=C\c2cc(Cl)c(O)c(Cl)c2)C1=O)Nc1ccccc1 | – | – | · | – | ? | –[11.6 µM] | ·
O=C1NN(c2cccc(Br)c2)C(=O)/C1=C/c1ccc(-c2cc([N+](=O)[O-])ccc2O)o1 | – | – | 20µM | – | – | ? | · | RECQ1 conf=63µM
CNc1ccc(/C=C(\CCC(=O)O)c2nc3ccccc3s2)cc1[N+](=O)[O-] | – | – | 35.5µM | 35.5µM | – | ? | 31.6µM
COc1ccc2c(C(=O)CN3CCN(c4ccccc4)CC3)c[nH]c2c1 | – | – | ? | – | ? | – | –
CCC(NC(=O)Nc1ccc(O)cc1)(C(F)(F)F)C(F)(F)F | – | – | ? | ? | – | – | –
O=C1c2cccc3c(N4CCCCC4)ccc(c23)C(=O)N1c1cccc(O)c1 | – | – | – | – | – | – | ·
CC1=Nc2cc(C(=O)O)ccc2Sc2ccc(Br)cc21 | – | – | 0.32µM | ? | – | – | – | RECQ1 conf=100µM;ADP FP counter=–
COc1cccc([C@@H]2Oc3ccc(Br)cc3C(=O)[C@H]2OC(=O)Nc2ccc(C)c(Br)c2)c1 | · | – | – | – | · | · | ·
CC(=O)c1ccc2c(c1)C1C=CCC1C(c1ccncc1)N2 (centres undefined) | – | – | ? | ? | – | – | –
O=C(O)Cc1c[nH]c2cccc(O)c12 | – | – | 32µM | 16µM | – | ? | –
O=C1c2cccc3cc([N+](=O)[O-])cc(c23)C(=O)N1CCN1CCCC1 | – | – | ? | ? | – | –[11.6 µM] | 25µM
COCC(=O)N(C)C1(c2nnnn2CCOC(=O)Nc2cccc3ccccc23)CCCC1 | – | – | 32µM | – | – | – | –
CCc1cccc(NC(=O)Cn2nc3c4cc(F)ccc4n(Cc4cccc(C)c4)cc-3c2=O)c1 | – | – | · | · | – | · | ·
COc1ccc(-n2nc3c(c2NC(=O)COc2ccccc2OC)CS(=O)(=O)C3)cc1 | · | · | · | · | · | – | ·
CCCN(CCC)S(=O)(=O)c1ccc(C(=O)Nc2ccc(OCC(=O)N3CCOCC3)cc2)cc1 | – | – | – | – | – | – | · | RECQ1 conf=–;ADP FP counter=–
Cc1ccccc1Cc1c(C)nc2c(-c3ccccc3)c(C)[nH]n2c1=O | – | – | · | · | – | · | ·
CCOC(=O)CC/C(=N\NC(N)=O)c1ccc(OC)c(Cl)c1 | – | · | · | – | – | – | ·
O=C(O)CCCN1C(=O)/C(=C\c2ccccc2OCc2ccccc2)SC1=S | – | – | · | – | – | ? | ·
